Test results taken from PubChem BioAssay (NCATS).
Inconclusive results are not listed. The source made the active and inactive calls. Calls follow the shape of the dose curve; as a rule, active = well fitted curve in the direction sought with a large enough effect; inconclusive = small, poorly fitted or top-dose-only effect, or another doubt; inactive = no such curve, though single readings can be large; an effect the other way counts as inactive or inconclusive. Where a SMILES comes first, the peptide text is derived from it.

What was measured:
[1] = molecular target: Glutathione peroxidase 1 (Homo sapiens) (UniProt P07203); assay: Primary qHTS Assay for Inhibitors of Recombinant Selenoprotein Glutathione Peroxidase 1 (GPX1) (AID 1845191); also: nearly all actives have a fitted effect of over 65% in size; as to activity, negative = inhibition: % is scaled to controls: 0 for no effect and ±100 for the full control effect
Summary of the method: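 NADPH consumption tracked by fluorescence at 340/450 nm between t=0 and t=15 min, room temperature. Final mix: 10 nM GPX1, 100 nM glutathione reductase, 1 mM GSH, 0.5 mM NADPH, 0.5 mM cumene hydroperoxide, 0.01% BSA; 30 min compound–enzyme preincubation.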

[2] = molecular target: Phospholipid hydroperoxide glutathione peroxidase GPX4 (Homo sapiens) (UniProt P36969); assay: Primary qHTS Assay for Inhibitors of Recombinant Selenoprotein Glutathione Peroxidase 4 (GPX4) (AID 1845192); also: nearly all actives have a fitted effect of over 65% in size; also: potency is read from the fitted curve at half-maximal effect; as to activity change, negative = inhibition: series mostly up to about 50 µM; % is scaled to controls: 0 for no effect and ±100 for the full control effect
Summary of the method: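 NADPH consumption followed by fluorescence at 340/450 nm, t=0 and after 15 min at room temperature. Reaction started with cumene hydroperoxide (0.5 mM final) after 30 min compound–GPX4 preincubation; final 200 nM GPX4, 100 nM GR, 1 mM GSH, 0.5 mM NADPH.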

[3] = Primary fluorescence-based thiol-reactive (MSTI) qHTS assay for identification of artifact compounds. (AID 1845221); also: nearly all actives have a fitted effect of over 65% in size; also: potency is read from the fitted curve at half-maximal effect;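 as to activity change, negative = thiol reactive: series mostly up to about 54 µM; thiol-reactive compounds lower the probe fluorescence signal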
Summary of the method: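 Curve-fitted percent inhibition (4-parameter Hill) derived from fluorescence, Ex 525/Em 598 nm, scaled with Acetyl-MSTI and MSTI; 1 h incubation at room temperature.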

[4] = molecular target: Luciferin 4-monooxygenase (Photinus pyralis) (UniProt P08659); assay: Primary firefly luciferase (FLuc) qHTS assay for identification of artifact compounds. (AID 1845220); also: nearly all actives have a fitted effect of over 60% in size;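 as to activity change, negative = inhibition: series mostly up to about 54 µM; plate controls were DMSO vehicle for no effect and no enzyme for full effect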
Summary of the method: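 Cell-free, 1536-well qHTS. Buffer pH 7.6 with 0.01% Tween-20 and 0.05% BSA; 10 uM D-luciferin, 10 uM ATP; 10 nM P. pyralis luciferase; luminescence after 5 min.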

[5] = tested on: Nanoluciferase (engineered Oplophorus gracilirostris luciferase); assay: Primary Nanoluciferase (NLuc) qHTS assay for identification of artifact compounds. (AID 1845222);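 also: series mostly up to about 54 µM; 0% = DMSO and -100% = no enzyme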
Summary of the method: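 Compounds are pinned into diluted (1:55) conditioned medium of NLuc-expressing S16 cells and held 15 min at room temperature protected from light. Nano-Glo substrate follows, and luminescence is read 5 min later.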

Chain of Phospholipid hydroperoxide glutathione peroxidase GPX4 (Homo sapiens) (P36969 whole entry, looked up): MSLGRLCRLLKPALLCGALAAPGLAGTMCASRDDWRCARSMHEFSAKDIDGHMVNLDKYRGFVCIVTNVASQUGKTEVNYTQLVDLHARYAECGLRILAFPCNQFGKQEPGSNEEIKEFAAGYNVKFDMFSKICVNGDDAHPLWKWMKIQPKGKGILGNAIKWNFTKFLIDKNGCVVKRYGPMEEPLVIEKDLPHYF
Chain of Glutathione peroxidase 1 (Homo sapiens) (P07203 whole entry, looked up): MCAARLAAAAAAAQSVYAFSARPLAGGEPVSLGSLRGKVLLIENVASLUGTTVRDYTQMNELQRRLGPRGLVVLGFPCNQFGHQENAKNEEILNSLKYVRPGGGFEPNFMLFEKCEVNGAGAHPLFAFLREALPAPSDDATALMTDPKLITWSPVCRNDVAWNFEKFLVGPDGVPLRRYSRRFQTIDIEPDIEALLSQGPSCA

CCOc1cc2ncc(C#N)c(Nc3ccc(OCc4ccccn4)c(Cl)c3)c2cc1NC(=O)/C=C/CN(C)C
inactive: Potency [1] | Potency [2] | Potency [3]

CC(/C=C/C1(O)C(C)(C)CC(O)CC1(C)O)OC1OC(CO)C(O)C(O)C1O (stereo unspecified)
inactive: Potency [1] | Potency [2] | Potency [4] | Potency [5]

CC1(CCC(=O)O)C(=O)C=CC23CC4CC(OC4(C)C2O)C13 (stereo unspecified)
inactive: Potency [1] | Potency [2] | Potency [4] | Potency [5]

CC(C)CNC(=O)/C=C/CCCCc1ccc2c(c1)OCO2
inactive: Potency [1] | Potency [2] | Potency [3] | Potency [5]

Cc1cc(O)cc(Oc2cc(C)c(C(=O)O)c(O)c2)c1
active: Potency [3] 3.36 µM
inactive: Potency [1] | Potency [2] | Potency [5]

C=C1CC[C@@H]2[C@](C)(CO[C@@H]3O[C@H](CO)[C@@H](O)[C@H](O)[C@H]3O)CCC[C@@]2(C)[C@@H]1CCC1=CCOC1=O
inactive: Potency [1] | Potency [2] | Potency [3] | Potency [5]

C[C@@H]1O[C@@H](O[C@H]2[C@H](OC(=O)[C@]34CCC(C)(C)C[C@H]3C3=CCC5[C@@]6(C)CC[C@H](O[C@@H]7O[C@H](CO[C@@H]8OC[C@H](O)[C@H](O)[C@H]8O)[C@@H](O)[C@H](O)[C@H]7O)C(C)(C)C6CC[C@@]5(C)[C@]3(C)C[C@H]4O)OC[C@@H](O)[C@@H]2O)[C@H](O)[C@H](O)[C@H]1O[C@@H]1OC[C@H](O)[C@H](O[C@@H]2OC[C@@H](O)[C@H](O)[C@H]2O)[C@H]1O (stereo partly specified)
inactive: outcome [1] inactive [at 9.52 µM] | activity change, negative = inhibition [2] -4.93% [at 9.73 µM] | activity change, negative = thiol reactive [3] 146% [at 11.5 µM] | activity, negative = inhibition [5] -4.62% [at 11.6 µM]

CC(C)C1=CCC(C)(O)C(OC2OC(CO)C(O)C(O)C2O)C1 (stereo unspecified)
active: Potency [3] 2.33 µM
inactive: Potency [1] | Potency [2] | Potency [5]

CNC(=O)O[C@H]1COc2ccc(N3CCN(C4COC4)CC3)cc2[C@@H]1NC(=O)c1ccc(F)cc1
inactive: Potency [1] | Potency [2] | Potency [3] | Potency [5]

CC1NC(=O)CNC(=O)C(C(C)C)NC(=O)C2CCCN2C(=O)C(C(C)C)NC(=O)C(Cc2c[nH]c3ccccc23)NC1=O (stereo unspecified) (cyclo(GAWVPV); configuration not given here)
inactive: Potency [1] | Potency [2] | Potency [3] | Potency [5]

COC(=O)C12C(=O)C(C)=C(O)C1(C)C(C)=CC1C34CCC(OC3=O)C(C)(C)C4CCC12C (stereo unspecified)
inactive: Potency [1] | Potency [2] | Potency [5]

O=C(O)c1n[nH]c2c1C[C@H]1C[C@@H]21
inactive: Potency [1] | Potency [2] | Potency [3] | Potency [5]

C1CCN2CC3C[C@@H](CN4CCCC[C@@H]34)[C@H]2C1
inactive: Potency [1] | Potency [2] | Potency [3] | Potency [5]

CC(C)NC[C@H](O)COc1ccc(CCOCC2CC2)cc1
inactive: Potency [1] | Potency [2] | Potency [3] | Potency [5]

CC1(C)CCC(C)(C)c2cc3c(cc21)Sc1ccccc1N=C3c1ccc(C(=O)O)cc1
inactive: Potency [1] | Potency [2] | Potency [3] | Potency [5]

O=C(Nc1cccnn1)N1CCC(=Cc2cccc(Oc3ccc(C(F)(F)F)cn3)c2)CC1
inactive: Potency [1] | Potency [2] | Potency [3] | Potency [5]

OC[C@H]1O[C@@H](Oc2cc(O)cc(/C=C/c3ccc(O)cc3)c2)[C@H](O)[C@@H](O)[C@@H]1O
inactive: Potency [1] | Potency [2] | Potency [5]

O=C(O)c1ccc(CCCc2ccc(OCCc3ccc(F)cc3)cc2)o1
inactive: Potency [1] | Potency [3] | Potency [5]
active: Potency [2] 16.1 µM

CC[C@H]1OC(=O)[C@H](C)[C@@H](O[C@H]2C[C@@](C)(OC)[C@@H](O)[C@H](C)O2)[C@H](C)[C@@H](O[C@@H]2O[C@H](C)C[C@H](N(C)C)[C@H]2O)[C@@](C)(O)C[C@@H](C)[C@@H]2N[C@@H](COCCOC)OC([C@H]2C)[C@]1(C)O
inactive: Potency [1] | Potency [2] | Potency [3] | Potency [5]

COc1cc(NC(=O)c2ccccn2)ccc1Cl
inactive: Potency [1] | Potency [2] | Potency [3] | Potency [5]

CCC(=O)N[C@@H]1Cc2ccccc2[C@H](c2ccccc2)C1
inactive: Potency [1] | Potency [2] | Potency [3] | Potency [5]

CC1(C(=O)O)CCCC2(C)C1CCC13CC(CCC21)C1(CO)OC31 (stereo unspecified)
inactive: Potency [1] | Potency [2] | Potency [3] | Potency [5]

COc1ccc([C@H]2Cc3cccc(O)c3C(=O)O2)cc1
inactive: Potency [1] | Potency [2] | Potency [3] | Potency [5]

COc1ccc2cc(OCC3(C(=O)O)CN(C(=O)c4ccc(F)cc4)C3)ccc2c1
inactive: Potency [1] | Potency [4] | Potency [3]

CC1CCC2(O1)C(C)(C)CC(O[C@@H]1O[C@H](CO[C@@H]3OC[C@](O)(CO)[C@H]3O)[C@@H](O)[C@H](O)[C@H]1O)CC2(C)O (stereo partly specified)
inactive: Potency [1] | Potency [2] | Potency [5]
active: Potency [3] 13 µM
